This passage reports growth results from PubChem BioAssay (NCI).

SMILES strings stand for the structures. Compounds without any hit were thinned out: in the full panel of roughly 83,000, 20% have a hit.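 Percent growth is the endpoint: 0 to 100 indicates growth inhibition (40 means 60% inhibition), 0 means no net growth, and negative values indicate cell death.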 Unmarked numbers belong to inactive results. Activity calls are given as the source filed them. How the source made its calls: active means growth percent below 10; inactive means the rest.

Some test systems named below: NCI-H23 lung; NCI-H226 lung; NCI-H322M lung; HOP-62 NSCLC; NCI-H460 lung; HOP-92 NSCLC; NCI-H522 lung; A549/ATCC NSCLC; 786-0 renal; COLO 205 colon; DU-145 prostate; K-562 leukemia; MALME-3M melanoma; MDA-MB-231 breast; RXF 393 renal; SF-268 CNS; SF-295 CNS; SF-539 CNS; UACC-257 melanoma; M14 melanoma.
Common to all, as to experiment: NCI-60 one-dose screen, 48 h (100 = growth as untreated, 0 = no growth, -100 = all killed)
Settings in all cases: 10 µM unless noted

On to `CC1=C(C(=O)/C=C/c2ccc(N(C)C)cc2)C(c2ccccc2)NC(=S)N1` (stereo not given), for which the growth in the experiment with NCI-H23 lung was 93.3%; with NCI-H226 lung, 93.8%; in the experiment with NCI-H322M lung, 103%; in the experiment on HOP-62 NSCLC it was 106%; with NCI-H460 lung, 108%; in the experiment with HOP-92 NSCLC, 96.6%. The growth with NCI-H522 lung is 91%; in the experiment on A549/ATCC NSCLC it was 106%; with 786-0 renal, 101%; with COLO 205 colon it was 119%; in the experiment with DU-145 prostate it was 107%; with K-562 leukemia, 92.1%. For the same compound, the growth in the experiment with MALME-3M melanoma was 108%; in the experiment with MDA-MB-231 breast, 100%; in the experiment on RXF 393 renal, 107%; in the experiment with SF-268 CNS, 97.8%; in the experiment on SF-295 CNS, 110%; in the experiment on SF-539 CNS it was 97.1%. Also, the growth is 99.7% with UACC-257 melanoma and 101% in the experiment on M14 melanoma.

As for `N#Cc1cccc(-c2ccc3c(c2)NC(=O)/C3=C\c2ccc[nH]2)c1`, the growth in the experiment with NCI-H23 lung was 34.2%; in the experiment with NCI-H226 lung, 41.6%; in the experiment on NCI-H322M lung, 45.5%; in the experiment on HOP-62 NSCLC it was 62.7%; with NCI-H460 lung, 22.4%; in the experiment on HOP-92 NSCLC, 56.7%. Moreover, the growth in the experiment with NCI-H522 lung was 28.7%; with A549/ATCC NSCLC it was 86.5%; in the experiment on 786-0 renal it was 74.5%; in the experiment on COLO 205 colon, 3.47% (active); in the experiment with DU-145 prostate, 92.8%; with K-562 leukemia, 18.8%. For the same compound, the growth is 51.6% in the experiment on MALME-3M melanoma; 33.5% with MDA-MB-231 breast; 73.3% in the experiment on RXF 393 renal; 95.6% in the experiment with SF-268 CNS; 78.7% in the experiment with SF-295 CNS; 71.8% in the experiment on SF-539 CNS. Also, the growth was 67.6% in the experiment with UACC-257 melanoma and 56.4% in the experiment on M14 melanoma.

As for `CN(C)c1ccc(Nc2c3ccccc3nc3cc(NC(=O)CCN4CCCC4)ccc23)cc1`, the growth in the experiment with NCI-H23 lung is -42.5% (active); in the experiment on NCI-H226 lung, -1.19% (active); in the experiment with NCI-H322M lung, -14.6% (active); in the experiment with HOP-62 NSCLC, -8.55% (active); in the experiment with NCI-H460 lung, -65.5% (active); in the experiment with HOP-92 NSCLC, -9.52% (active). The growth with NCI-H522 lung is -32.8% (active); in the experiment with A549/ATCC NSCLC, -33.5% (active); in the experiment on 786-0 renal, -54% (active); in the experiment with COLO 205 colon, -27.3% (active); in the experiment on DU-145 prostate it was -38.5% (active); in the experiment with K-562 leukemia, -4.43% (active). For the same compound, the growth in the experiment with MALME-3M melanoma was -90.9% (active); in the experiment with MDA-MB-231 breast, -38.1% (active); in the experiment on RXF 393 renal it was -6.44% (active); in the experiment on SF-268 CNS it was -6.93% (active); with SF-295 CNS it was 6.34% (active); in the experiment on SF-539 CNS it was -69% (active). The growth was -52% (active) with UACC-257 melanoma and -84.9% (active) in the experiment on M14 melanoma.

Take `CC(=O)c1ccc(NS(=O)(=O)c2cccc(C(=O)Nc3ccc(Br)cc3)c2)cc1`: the growth in the experiment with NCI-H23 lung was 36.4% [25 µM]; with NCI-H226 lung it was 43% [25 µM]; in the experiment on NCI-H322M lung, 89% [25 µM]; with HOP-62 NSCLC, 82% [25 µM]; with NCI-H460 lung it was 75.7% [25 µM]; with HOP-92 NSCLC, 47.7% [25 µM]. The growth in the experiment with NCI-H522 lung was 46.4% [25 µM]; with A549/ATCC NSCLC, 61.9% [25 µM]; in the experiment with 786-0 renal, 58.7% [25 µM]; in the experiment with COLO 205 colon, 77.7% [25 µM]; with DU-145 prostate it was 94.6% [25 µM]; in the experiment with K-562 leukemia, 44.4% [25 µM]. The growth is 56.2% [25 µM] in the experiment with MALME-3M melanoma; 94.1% [25 µM] in the experiment on MDA-MB-231 breast; 61.7% [25 µM] in the experiment with RXF 393 renal; 60.8% [25 µM] in the experiment with SF-268 CNS; 23.8% [25 µM] with SF-295 CNS; 66.5% [25 µM] in the experiment on SF-539 CNS. Further, the growth in the experiment on UACC-257 melanoma was 44.6% [25 µM]; in the experiment on M14 melanoma, 63.9% [25 µM].

`COc1cc2nc(-c3ccc(C(F)(F)F)cc3)cc(OCCN3CCCCC3)c2cc1OC`: the growth with NCI-H23 lung is 84.7%; with NCI-H226 lung it was 73.2%; in the experiment with NCI-H322M lung, 73.1%; in the experiment on HOP-62 NSCLC it was 69.7%; in the experiment with NCI-H460 lung it was 46.3%; with HOP-92 NSCLC, 68.2%. The growth was 91.2% in the experiment with NCI-H522 lung; 81% in the experiment with A549/ATCC NSCLC; 78.7% in the experiment with 786-0 renal; 27.4% in the experiment on COLO 205 colon; 70.9% in the experiment with DU-145 prostate; 53.4% in the experiment on K-562 leukemia. In addition, the growth in the experiment on MALME-3M melanoma was 74.4%; in the experiment with MDA-MB-231 breast it was 54.1%; in the experiment on RXF 393 renal, 62.4%; with SF-268 CNS, 75.8%; in the experiment with SF-295 CNS, 77.5%; in the experiment with SF-539 CNS, 74.4%. For the same compound, the figures for the growth with UACC-257 melanoma and in the experiment with M14 melanoma were 36.6% and -11.8% (active), respectively.

With `O=S(=O)(NCCCNc1nccc(-c2c(-c3cccc(F)c3)nc3sccn23)n1)c1cccc2ccccc12`, the growth in the experiment with NCI-H23 lung is 66.2%; with NCI-H226 lung it was 36.8%; in the experiment on NCI-H322M lung, 81.6%; in the experiment on HOP-62 NSCLC, 80.7%; in the experiment on NCI-H460 lung, 19.8%; in the experiment on HOP-92 NSCLC, 94.6%. Besides, the growth with NCI-H522 lung was 56.3%; with A549/ATCC NSCLC it was 45.6%; in the experiment on 786-0 renal, 52.9%; in the experiment with COLO 205 colon, 21.5%; in the experiment with DU-145 prostate, 49.9%; with K-562 leukemia, 15.2%. The growth in the experiment with MALME-3M melanoma is 78.7%; in the experiment with MDA-MB-231 breast, 4.05% (active); with RXF 393 renal it was 62.9%; in the experiment on SF-268 CNS it was 44.5%; with SF-295 CNS, 34.6%; in the experiment on SF-539 CNS, 72.8%. Also, the growth is 72.9% with UACC-257 melanoma and 42.7% in the experiment on M14 melanoma.

On to `CCCCCC(=O)Oc1ccc(/C(=C(\C)c2ccccc2)c2ccc(OCCN3CCCCC3)cc2)cc1`, for which the growth in the experiment on NCI-H23 lung is 74.9%; in the experiment with NCI-H226 lung, 93.5%; in the experiment on NCI-H322M lung it was 83.8%; with HOP-62 NSCLC, 87.7%; with NCI-H460 lung, 82.1%; in the experiment with HOP-92 NSCLC, 91.2%. The growth in the experiment with NCI-H522 lung was 70.1%; with A549/ATCC NSCLC it was 77.5%; in the experiment on 786-0 renal it was 69.9%; in the experiment with COLO 205 colon it was 34.4%; in the experiment on DU-145 prostate, 97.2%; in the experiment on K-562 leukemia, 20.1%. Moreover, the growth in the experiment with MALME-3M melanoma was 68%; in the experiment on MDA-MB-231 breast, 95%; with RXF 393 renal, 82.7%; in the experiment with SF-268 CNS it was 84.5%; with SF-295 CNS, 84.2%; in the experiment on SF-539 CNS it was 59.4%. Moreover, the figures for the growth in the experiment on UACC-257 melanoma and in the experiment on M14 melanoma were 72.4% and 65.9%, respectively.
